Laboratory results from PubChem BioAssay (NCATS).
Inconclusive results are not listed. Calls of active or inactive are those of the source. Calls follow the shape of the dose curve; as a rule, active = well fitted inhibition curve with a large enough effect; inconclusive = small, poorly fitted or top-dose-only effect; inactive = flat fitted curve, though single readings scatter.

How the values were obtained:
PC15 = assay: qHTS profiling for inhibitors of Plasmodium falciparum proliferation (AID 504749); conditions: P. falciparum in erythrocytes, SYBR Green DNA, 72 h; series mostly up to 28.7 µM
Method in brief: (§1)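 Parasite proliferation within erythrocytes, 72 h exposure. Endpoint: SYBR Green I fluorescence after overnight lysis at room temperature. Controls: 0.29 uM artemisinin, DMSO.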

PC26 = assay: as above; conditions: P. falciparum in erythrocytes, SYBR Green DNA, 72 h; series mostly up to 28.7 µM
Method in brief: as §1

PC49 = assay: as above; conditions: P. falciparum in erythrocytes, SYBR Green DNA, 72 h; series mostly up to 28.7 µM
Method in brief: as §1

SC27B = assay: as above; conditions: P. falciparum in erythrocytes, SYBR Green DNA, 72 h; series mostly up to 28.7 µM
Method in brief: as §1

TAB109 = assay: as above; conditions: P. falciparum in erythrocytes, SYBR Green DNA, 72 h; series mostly up to 28.7 µM
Method in brief: as §1

TAB113 = assay: as above; conditions: P. falciparum in erythrocytes, SYBR Green DNA, 72 h; series mostly up to 28.7 µM
Method in brief: as §1

W2 = assay: as above; conditions: P. falciparum in erythrocytes, SYBR Green DNA, 72 h; series mostly up to 28.7 µM
Method in brief: as §1

HEK293 = assay: Cytotoxic Profiling of Annotated Libraries Using Quantitative High-Throughput Screening (AID 1296008); conditions: Five cell lines viability, CellTiter-Glo ATP luminescence, 48-72 h; max response: stronger effect = lower value; as to max response: % is scaled to controls: 0 for no effect and ±100 for the full control effect
Method in brief: (§2)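 Compounds were pin-transferred onto cells and incubated 48 or 72 hr at 37 degree Celsius, 95% humidity. CellTiter-Glo was added, plates sat 10 min at room temperature, then ATP-coupled luminescence was imaged as the viability read-out.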

HaCat [1] = assay: as above; conditions: Five cell lines viability, CellTiter-Glo ATP luminescence, 48-72 h; max response: stronger effect = lower value
Method in brief: as §2

KB-3-1 = assay: as above; conditions: Five cell lines viability, CellTiter-Glo ATP luminescence, 48-72 h; max response: stronger effect = lower value
Method in brief: as §2

MCC-13 = assay: qHTS assay to identify novel small-molecules to repurpose for Merkel cell carcinoma treatment (AID 1296009); conditions: MCC and control cell lines, CellTiter-Glo viability, 72 h; series mostly up to 46 µM
Method in brief: (§3)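 qHTS format: cells treated with library compounds in DMSO across 8 (NPC) or 11 (MIPE) concentrations. Readout after 72 hr at 37 degree celsius was CellTiter-Glo luminescence.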

MCC-26 = assay: as above; conditions: MCC and control cell lines, CellTiter-Glo viability, 72 h; series mostly up to 46 µM
Method in brief: as §3

TAB165 = assay: qHTS profiling for inhibitors of Plasmodium falciparum proliferation (AID 504749); conditions: P. falciparum in erythrocytes, SYBR Green DNA, 72 h; series mostly up to 28.7 µM
Method in brief: as §1

CRL-7250 = normal cell line; assay: Cytotoxic Profiling of Annotated Libraries Using Quantitative High-Throughput Screening (AID 1296008); conditions: Five cell lines viability, CellTiter-Glo ATP luminescence, 48-72 h; max response: stronger effect = lower value; as to max response: % is scaled to controls: 0 for no effect and ±100 for the full control effect
Method in brief: as §2

NIH3T3 = assay: as above; conditions: Five cell lines viability, CellTiter-Glo ATP luminescence, 48-72 h; max response: stronger effect = lower value
Method in brief: as §2

MKL-1 = assay: qHTS assay to identify novel small-molecules to repurpose for Merkel cell carcinoma treatment (AID 1296009); conditions: MCC and control cell lines, CellTiter-Glo viability, 72 h; series mostly up to 46 µM
Method in brief: as §3

MKL-2 = assay: as above; conditions: MCC and control cell lines, CellTiter-Glo viability, 72 h; series mostly up to 46 µM
Method in brief: as §3

HACAT [2] = assay: as above; conditions: MCC and control cell lines, CellTiter-Glo viability, 72 h; at 44.8 µM (top of the series) unless noted
Method in brief: as §3
Also: nearly all actives have a fitted effect of over 60% in size.
Potency is read from the fitted curve at half-maximal effect.

CCN(CC)C(=O)/C(C#N)=C/c1cc(O)c(O)c([N+](=O)[O-])c1
inactive: Potency (PC15) | Potency (PC26) | Potency (PC49) | Potency (SC27B) | Potency (TAB109) | Potency (TAB113) | Potency (W2) | max response (HEK293) -12.8% | max response (HaCat [1]) -5.03% | max response (KB-3-1) 3.63% | Potency (MCC-13) | Potency (MCC-26)

CC(=O)OCC(=O)[C@@]1(OC(C)=O)[C@@H](C)C[C@H]2[C@@H]3C[C@H](F)C4=CC(=O)C=C[C@]4(C)[C@@]3(F)[C@@H](O)C[C@@]21C
inactive: Potency (PC15) | Potency (PC26) | Potency (PC49) | Potency (SC27B) | Potency (TAB109) | Potency (TAB165) | outcome (CRL-7250) | max response (KB-3-1) 6.89% | max response (NIH3T3) -5% | Potency (MCC-13) | Potency (MCC-26) | Potency (MKL-1) | Potency (MKL-2)
active: Potency (W2) 6.01 µM

CCCCCCc1ccc(O)cc1O
inactive: Potency (PC15) | Potency (PC26) | Potency (PC49) | Potency (SC27B) | Potency (TAB109) | Potency (TAB113) | Potency (TAB165) | Potency (W2) | max response (KB-3-1) 0.129% | max response (NIH3T3) 4.72% | Potency (MCC-13) | Potency (MCC-26) | Potency (MKL-1) | Potency (MKL-2)

CCCC1O[C@@H]2C[C@H]3[C@@H]4CCC5=CC(=O)C=C[C@]5(C)[C@H]4[C@@H](O)C[C@]3(C)[C@]2(C(=O)CO)O1 (stereo partly drawn)
inactive: max response (KB-3-1) 0.499%

O=C(CCN1CCC(c2ccccc2)C1)c1ccc2c(c1)OCCO2 (stereo not drawn)
active: Potency (MKL-1) 2.66 µM | Potency (MKL-2) 0.841 µM
inactive: Potency (PC15) | Potency (PC26) | Potency (PC49) | Potency (SC27B) | Potency (TAB109) | Potency (TAB113) | Potency (TAB165) | Potency (W2) | outcome (HaCat [1]) | max response (KB-3-1) -5.38% | outcome (HACAT [2]) | Potency (MCC-26)

NC(CO)(CO)CO
inactive: Potency (PC15) | Potency (PC26) | Potency (PC49) | Potency (SC27B) | Potency (TAB109) | Potency (TAB113) | Potency (TAB165) | Potency (W2) | max response (KB-3-1) 3.6% | max response (NIH3T3) -20% | Potency (MCC-13) | Potency (MCC-26) | Potency (MKL-1) | Potency (MKL-2)

Oc1c(I)cc(I)c2cccnc12
active: Potency (MKL-1) 18.8 µM | Potency (MKL-2) 11.9 µM
inactive: Potency (PC49) | Potency (SC27B) | Potency (TAB113) | outcome (HaCat [1]) | outcome (HACAT [2]) | Potency (MCC-13) | Potency (MCC-26)

CN(C(=O)CN(CCO)CC(=O)N(C)C(C)(C)Cc1ccccc1)C(C)(C)Cc1ccccc1
active: Potency (W2) 3.61 µM | Potency (MKL-2) 16.8 µM
inactive: Potency (PC15) | Potency (PC26) | Potency (PC49) | Potency (SC27B) | Potency (TAB109) | Potency (TAB113) | max response (HaCat [1]) -0.203% | max response (KB-3-1) -13.8% | Potency (MCC-26)

Oc1c(I)cc(Cl)c2cccnc12
active: Potency (TAB109) 12.6 µM | Potency (TAB165) 12.6 µM | Potency (MKL-2) 7.5 µM
inactive: Potency (PC15) | Potency (PC26) | Potency (PC49) | Potency (W2) | outcome (HaCat [1]) | max response (KB-3-1) -8.86% | outcome (HACAT [2])

COc1cc(N)c(Cl)cc1C(=O)NC1CCN(CCCOc2ccc(F)cc2)CC1OC (stereo not drawn)
inactive: max response (HaCat [1]) -1.88% | Potency (MCC-13) | Potency (MCC-26) | Potency (MKL-1)

CC(C)N=C(N)/N=C(\N)Nc1ccc(Cl)cc1
active: Potency (PC15) 0.708 µM | Potency (PC26) 1.61 µM | Potency (W2) 1.28 µM
inactive: Potency (TAB113) | max response (HaCat [1]) 0.505% | max response (KB-3-1) -14.7% | Potency (MCC-13) | Potency (MCC-26) | Potency (MKL-1)

CCCCOc1cc(C(=O)NCCN(CC)CC)c2ccccc2n1
inactive: Potency (PC15) | Potency (PC26) | Potency (PC49) | Potency (SC27B) | Potency (TAB109) | Potency (TAB113) | Potency (TAB165) | max response (HaCat [1]) 2.41% | max response (KB-3-1) 0.155% | Potency (MCC-13) | Potency (MCC-26) | Potency (MKL-1)

COc1ccc(/C=C/C(=O)c2ccc(OC)cc2OC)cc1
active: Potency (PC15) 7.08 µM | Potency (PC26) 7.57 µM | Potency (PC49) 5.62 µM | Potency (SC27B) 10 µM | Potency (TAB109) 7.08 µM | Potency (TAB113) 8.91 µM | Potency (TAB165) 4.47 µM | Potency (W2) 4.26 µM | Potency (MKL-2) 5.31 µM
inactive: max response (HaCat [1]) -62.6% | max response (NIH3T3) -18.9%

Cc1cccc(C)c1NC(=O)CN1CCN(CCCC(c2ccc(F)cc2)c2ccc(F)cc2)CC1
inactive: Potency (PC15) | Potency (PC49) | Potency (TAB113) | max response (KB-3-1) -1.23% | Potency (MCC-13) | Potency (MCC-26) | Potency (MKL-1)
active: Potency (W2) 4.55 µM

O=C(N/N=C/c1ccccc1O)c1ccncc1
active: Potency (TAB109) 12.6 µM | Potency (TAB165) 5.62 µM | Potency (W2) 6.01 µM | Potency (NIH3T3) 16.8 µM | Potency (MKL-1) 1.06 µM | Potency (MKL-2) 0.75 µM
inactive: Potency (PC15) | Potency (PC49) | max response (HaCat [1]) -6.14%

Oc1ccc(Cl)cc1Sc1cc(Cl)ccc1O
active: Potency (MKL-1) 21.1 µM
inactive: Potency (PC15) | Potency (PC26) | Potency (PC49) | Potency (TAB109) | max response (HaCat [1]) 2% | max response (NIH3T3) -21.9% | Potency (MCC-26)

CCN(CC)CCOC(=O)C(c1ccccc1)C1CCCCC1 (stereo not drawn)
inactive: Potency (PC49) | Potency (SC27B) | Potency (TAB109) | Potency (TAB165) | outcome (HaCat [1]) | max response (KB-3-1) -2.77% | outcome (HACAT [2]) | Potency (MCC-13) | Potency (MKL-1)
active: Potency (W2) 7.57 µM

O=S1(=O)c2cccc3cccc(c23)N1CCCN1CCN(c2ccc(F)cc2)CC1
inactive: Potency (PC15) | Potency (PC49) | Potency (SC27B) | Potency (TAB109) | Potency (TAB113) | Potency (TAB165) | Potency (W2) | max response (HaCat [1]) -0.344% | max response (KB-3-1) -1.2% | max response (NIH3T3) -13.9% | Potency (MCC-13) | Potency (MCC-26) | Potency (MKL-1)
